The record followed here is PubChem BioAssay (Tox21).

Assay [1] has as its target Gonadotropin-releasing hormone receptor (Homo sapiens) (UniProt P30968). As to the kind of experiment: Human gonadotropin-releasing hormone receptor (GnRHR) small molecule agonists, calcium flux assay in GnRHR-HEK293 cells (AID 1920063). Note: nearly all actives have a fitted effect of over 35% in size. The method, boiled down:
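HEK293 cells stably expressing human GnRHR were plated 18 h at 37 °C, loaded with calcium dye 1 h at 37 °C, then given compound in agonist mode; fluorescence (Ex/Em 480/540) read kinetically for 3 min at 1 s intervals.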

The target of assay [2] is KiSS-1 receptor (Homo sapiens) (UniProt Q969F8). As to the kind of experiment: Human kisspeptin (KISS1R) small molecule agonists, calcium flux assay in KISS1R-HEK293 cells (AID 1920064; active = well fitted activation curve with a large enough effect in the repeat runs). A digest of the protocol:
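HEK293 cells stably expressing human KISS1R were plated 18 h at 37 °C, loaded with calcium dye for 1 h at 37 °C, then given compound by pin tool. Fluorescence (Ex/Em 480/540) was read kinetically for 3 min.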

Assay [3] in a line: G protein-coupled receptor (GPCR) small molecule agonists, calcium flux assay: HEK293 wild type cell line counter screen (AID 1920065). A digest of the protocol: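 Cells were plated and cultured 18 h at 37 C/5% CO2, then loaded with calcium dye for 1 h at 37 C. Compounds in DMSO were pin-transferred in agonist mode, and fluorescence (Ex/Em 480/540) was read kinetically for 3 min at 1 s intervals.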

Assay [4] can be described thus: p53 small molecule agonists, cell-based qHTS assay with rat liver microsomes (AID 1963578). Note: potency is the fitted concentration of half-maximal effect. The method, boiled down: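 p53RE-bla cells, 4,000/well, pre-incubated 5 h, then given compounds plus rat liver microsomes (0.5 mg/mL final) and NADPH (0.5 mg/mL final). Incubation 16 h at 37 C; beta-lactamase reporter read by LiveBLAzer fluorescence after 2 h at room temperature.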

Assay [5] is described as follows: p53 small molecule agonists, cell-based qHTS assay with human liver microsomes: qHTS cell viability counter screen (AID 1963579). Note: nearly all actives have a fitted effect of over 45% in size. The method, boiled down:
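p53RE-bla cells, 4,000/well, dosed 5 hours after plating, with human liver microsomes (0.5 mg/mL final) plus NADPH (0.5 mg/mL final), 16 hours at 37 C. Viability read as CellTiter-Glo luminescence after 30 min at room temperature.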

Assay [6] in a line: p53 small molecule agonists, cell-based qHTS assay with rat liver microsomes: qHTS cell viability counter screen (AID 1963580). Note: nearly all actives have a fitted effect of over 45% in size. A digest of the protocol: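 Viability is assessed in parallel with the p53 reporter read: HCT-116 p53RE-bla cells receive compounds plus rat microsomes and NADPH (0.5 mg/mL final apiece), incubate 16 h at 37 C, and then CellTiter-Glo luminescence is recorded.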

Assay [7] is described as follows: p53 small molecule agonists, cell-based qHTS assay: qHTS cell viability counter screen (AID 1963581). Note: nearly all actives have a fitted effect of over 45% in size. The method, boiled down:
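p53RE-bla HCT-116 cells were exposed to compounds for 16 h at 37 C; after the beta-lactamase FRET read in the same wells, CellTiter-Glo was added and luminescence (intracellular ATP) read after 30 min at room temperature.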

The target of assay [8] is 5-hydroxytryptamine receptor 2A (Homo sapiens) (UniProt P28223). As to the kind of experiment: 5-hydroxytryptamine receptor 2A (HTR2A) small molecule antagonists, cell-based qHTS assay (AID 1963586). Note: nearly all actives have a fitted effect of over 45% in size. Note: potency is the fitted concentration of half-maximal effect. A digest of the protocol: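 Antagonist-mode intracellular calcium assay: DOI (4 nM) added after 5 min compound pre-incubation at room temperature to dye-loaded HTR2A-CHO cells. Fluorescence followed for 3 min, sampled every second.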
Chain of 5-hydroxytryptamine receptor 2A (Homo sapiens) (P28223 whole entry, looked up): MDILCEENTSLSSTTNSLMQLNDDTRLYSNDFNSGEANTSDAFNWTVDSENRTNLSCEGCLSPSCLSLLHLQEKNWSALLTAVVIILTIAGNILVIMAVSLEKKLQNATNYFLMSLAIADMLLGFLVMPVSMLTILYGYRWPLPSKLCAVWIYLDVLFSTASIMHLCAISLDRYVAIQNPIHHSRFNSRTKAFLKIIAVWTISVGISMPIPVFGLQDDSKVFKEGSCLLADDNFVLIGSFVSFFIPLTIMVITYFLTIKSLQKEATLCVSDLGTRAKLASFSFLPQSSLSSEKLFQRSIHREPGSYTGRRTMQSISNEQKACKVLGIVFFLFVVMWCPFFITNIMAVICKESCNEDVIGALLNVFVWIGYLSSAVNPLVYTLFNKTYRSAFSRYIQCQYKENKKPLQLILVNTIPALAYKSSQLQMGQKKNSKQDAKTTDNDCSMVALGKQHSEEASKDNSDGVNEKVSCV

The target of assay [9] is Muscarinic acetylcholine receptor M1 (Homo sapiens) (UniProt P11229). As to the kind of experiment: Cholinergic receptor muscarinic 1 (CHRM1) small molecule agonists, cell-based qHTS assay (AID 1963589). Note: nearly all actives have a fitted effect of over 35% in size. The method, boiled down:
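CHO cells stably expressing human CHRM1, seeded 18 h at 37 C/5% CO2, dye-loaded 1 h at 37 C, then given compound in agonist mode; intracellular calcium fluorescence read kinetically at 1 s intervals. Fifteen concentrations, three independent runs.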

The target in assay [10] is Beta-2 adrenergic receptor (Homo sapiens) (UniProt P07550). As to the kind of experiment: Adrenergic beta2 receptor (ADRB2) small molecule antagonists, cell-based qHTS assay (AID 1963592). Note: series mostly up to about 92 µM; nearly all actives have a fitted effect of over 50% in size. A digest of the protocol:
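Cells (CHO, stable ADRB2 overexpression) incubated 18-20hr at 37C; compounds added from DMSO; agonist mix (1nM isoproterenol, 100uM IBMX, 25uM Ro-20-1724) added; 0.5hr RT; d2-cAMP and anti-cAMP-cryptate added; 1hr RT; 665/615 nm read.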

Assay [11] addresses D(2) dopamine receptor (Homo sapiens) (UniProt P14416). As to the kind of experiment: Dopamine D2 receptor (DRD2) small molecule agonists, cell-based qHTS assay (AID 1963594). Note: nearly all actives have a fitted effect of over 35% in size. A digest of the protocol: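 HEK293 cells stably expressing human DRD2, pre-treated with PDE inhibitor Ro20-1724 (0.1 mM final) and compound 10 min at room temperature, then stimulated with NKH477 (200nM […]) for 30 min. cAMP read by HTRF (665/620 nm).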

The target is the same in assay [12]. The assay can be described thus: Dopamine D2 receptor (DRD2) small molecule antagonists, cell-based qHTS assay (AID 1963595; active = well fitted inhibition curve with a large enough effect in the signal ratio in the repeat runs, with a control signal flat; the % refers to the signal ratio). A digest of the protocol: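 HTRF cAMP read-out at 665 and 620 nm emission (340 nm excitation). Antagonist mode: compounds were tested against 12 nM quinpirole in DRD2-HEK293 cells, with 200 nM NKH477 raising cAMP and 0.1 mM Ro20-1724 blocking its breakdown.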

Assay [13] can be described thus: p53 small molecule agonists, cell-based qHTS assay (AID 1963582; active = well fitted activation curve with a large enough effect in the signal ratio in the repeat runs, not every such curve was filed as active; the % refers to the signal ratio). A digest of the protocol: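 p53RE-bla beta-lactamase reporter cells rested 5 h at 37 C/5% CO2, then received compounds in DMSO by pin transfer and were incubated 16 h at 37 C. LiveBLAzer B/G FRET substrate was loaded for 2 h at room temperature before fluorescence reading.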
Assay [14] concerns the target Muscarinic acetylcholine receptor M1 (Homo sapiens) (UniProt P11229). As to the kind of experiment: Cholinergic receptor muscarinic 1 (CHRM1) small molecule antagonists, cell-based qHTS assay (AID 1963588). Note: nearly all actives have a fitted effect of over 40% in size. Note: potency is the fitted concentration of half-maximal effect. The method, boiled down:
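CHRM1-CHO calcium-flux assay, antagonist mode. Cells were seeded 18 h, dye-loaded 1 h at 37 C and given compound for 5 min at RT, then acetylcholine was added at 50nM. FDSS fluorescence was read 3 min; 15 concentrations, three runs.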

Assay [15] in a line: cAMP Responsive Elements (CRE) small molecule agonists, cell-based qHTS assay (AID 1963590). A digest of the protocol: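 CRE-bla HEK 293T cells in DMEM with 10% dialyzed FBS, NEAA, pyruvate and 25 mM HEPES were plated 18 h at 37 C/5% CO2, then exposed to compounds in DMSO for 3 h before LiveBLAzer B/G FRET substrate addition.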
The nature of assay [16]: cAMP Responsive Elements (CRE) small molecule antagonists, cell-based qHTS assay (AID 1963591; active = well fitted inhibition curve with a large enough effect in the signal ratio in the repeat runs, not every such curve was filed as active; the % refers to the signal ratio; note: potency is the fitted concentration of half-maximal effect). The method, boiled down:
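CRE-bla HEK293T cells were plated 18 h at 37 °C/5% CO2, pinned with compound in DMSO, then stimulated with NKH477 at 0.25 uM final for 3 h. LiveBLAzer B/G FRET substrate was added and plates incubated 2 h at room temperature.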

Assay [17] has as its target Beta-2 adrenergic receptor (Homo sapiens) (UniProt P07550). As to the kind of experiment: Adrenergic beta2 receptor (ADRB2) small molecule agonists, cell-based qHTS assay (AID 1963593).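 Note: CHO cells stably overexpressing human ADRB2.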 The method, boiled down: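 CHO cells stably over-expressing ADRB2 were plated overnight at 37C, then dosed with compounds plus a stimulation mix containing 100uM IBMX and 25uM Ro-20-1724 for 0.5hr at room temperature. cAMP was measured by HTRF competition, 1hr.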

Assay [18] can be described thus: p53 small molecule agonists, cell-based qHTS assay with human liver microsomes (AID 1963577). A digest of the protocol: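 p53RE-bla cells, 4,000/well, compound added after 5 h, with human liver microsomes 0.5 mg/mL and NADPH 0.5 mg/mL final; 16 h at 37 C, then LiveBLAzer 2 h RT, fluorescence.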
For assay [19], the target named is 5-hydroxytryptamine receptor 2A (Homo sapiens) (UniProt P28223). As to the kind of experiment: 5-hydroxytryptamine receptor 2A (HTR2A) small molecule agonists, cell-based qHTS assay (AID 1963587). Note: nearly all actives have a fitted effect of over 30% in size. A digest of the protocol:
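CHO cells stably expressing human HTR2A, plated 18 h, loaded with calcium dye 1 h at 37 C. Agonist mode: compounds added and intracellular calcium fluorescence recorded kinetically for 2 min at 1 sec intervals.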

The structures appear in SMILES notation. A number with no mark means an inactive call. Records with an inconclusive call do not appear. Active and inactive are the calls of the source. Unless noted, calls come from the whole dose curve.

Chain of D(2) dopamine receptor (Homo sapiens) (P14416 whole entry, looked up): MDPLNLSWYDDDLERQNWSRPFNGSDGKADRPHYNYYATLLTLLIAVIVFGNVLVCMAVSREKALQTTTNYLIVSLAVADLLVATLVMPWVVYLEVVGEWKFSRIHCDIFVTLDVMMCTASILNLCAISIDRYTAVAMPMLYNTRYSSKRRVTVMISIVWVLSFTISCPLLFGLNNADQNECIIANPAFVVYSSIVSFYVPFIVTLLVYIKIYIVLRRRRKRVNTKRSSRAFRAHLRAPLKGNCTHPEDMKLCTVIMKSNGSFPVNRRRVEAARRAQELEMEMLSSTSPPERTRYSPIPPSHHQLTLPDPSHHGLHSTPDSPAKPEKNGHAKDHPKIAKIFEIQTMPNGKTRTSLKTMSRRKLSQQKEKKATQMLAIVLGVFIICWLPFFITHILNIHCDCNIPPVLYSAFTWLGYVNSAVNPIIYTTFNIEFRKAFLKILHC
Chain of Muscarinic acetylcholine receptor M1 (Homo sapiens) (P11229 whole entry, looked up): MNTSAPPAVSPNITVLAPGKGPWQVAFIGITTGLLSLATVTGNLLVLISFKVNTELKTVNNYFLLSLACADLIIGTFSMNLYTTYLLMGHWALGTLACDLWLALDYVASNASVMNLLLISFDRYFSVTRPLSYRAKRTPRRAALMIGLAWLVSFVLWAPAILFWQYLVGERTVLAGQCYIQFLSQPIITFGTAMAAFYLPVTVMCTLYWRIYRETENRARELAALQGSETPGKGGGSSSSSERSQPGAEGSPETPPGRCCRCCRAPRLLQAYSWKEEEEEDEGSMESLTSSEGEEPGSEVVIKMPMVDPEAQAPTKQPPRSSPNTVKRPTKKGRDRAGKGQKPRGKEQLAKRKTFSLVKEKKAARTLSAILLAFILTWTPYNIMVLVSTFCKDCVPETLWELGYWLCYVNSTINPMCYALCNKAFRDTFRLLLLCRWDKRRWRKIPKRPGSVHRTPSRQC
Chain of Gonadotropin-releasing hormone receptor (Homo sapiens) (P30968 whole entry, looked up): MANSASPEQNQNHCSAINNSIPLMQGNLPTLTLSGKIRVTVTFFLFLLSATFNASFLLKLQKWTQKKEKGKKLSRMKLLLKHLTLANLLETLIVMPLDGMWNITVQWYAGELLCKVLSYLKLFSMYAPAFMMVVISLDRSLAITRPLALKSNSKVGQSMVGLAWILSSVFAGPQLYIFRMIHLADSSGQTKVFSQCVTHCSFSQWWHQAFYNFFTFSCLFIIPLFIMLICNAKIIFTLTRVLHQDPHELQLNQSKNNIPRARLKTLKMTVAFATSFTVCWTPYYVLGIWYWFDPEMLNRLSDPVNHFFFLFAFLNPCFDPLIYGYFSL
Chain of KiSS-1 receptor (Homo sapiens) (Q969F8 whole entry, looked up): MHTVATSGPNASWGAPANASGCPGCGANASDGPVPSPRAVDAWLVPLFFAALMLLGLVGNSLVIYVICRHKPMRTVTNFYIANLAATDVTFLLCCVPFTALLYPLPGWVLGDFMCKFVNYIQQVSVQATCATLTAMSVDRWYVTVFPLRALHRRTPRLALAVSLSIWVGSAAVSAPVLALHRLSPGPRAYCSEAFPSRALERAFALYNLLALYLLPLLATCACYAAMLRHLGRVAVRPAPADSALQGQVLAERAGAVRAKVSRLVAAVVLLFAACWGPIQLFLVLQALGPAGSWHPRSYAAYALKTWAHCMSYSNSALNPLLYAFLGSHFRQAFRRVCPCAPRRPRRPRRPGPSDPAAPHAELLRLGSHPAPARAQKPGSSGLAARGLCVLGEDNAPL
Chain of Beta-2 adrenergic receptor (Homo sapiens) (P07550 whole entry, looked up): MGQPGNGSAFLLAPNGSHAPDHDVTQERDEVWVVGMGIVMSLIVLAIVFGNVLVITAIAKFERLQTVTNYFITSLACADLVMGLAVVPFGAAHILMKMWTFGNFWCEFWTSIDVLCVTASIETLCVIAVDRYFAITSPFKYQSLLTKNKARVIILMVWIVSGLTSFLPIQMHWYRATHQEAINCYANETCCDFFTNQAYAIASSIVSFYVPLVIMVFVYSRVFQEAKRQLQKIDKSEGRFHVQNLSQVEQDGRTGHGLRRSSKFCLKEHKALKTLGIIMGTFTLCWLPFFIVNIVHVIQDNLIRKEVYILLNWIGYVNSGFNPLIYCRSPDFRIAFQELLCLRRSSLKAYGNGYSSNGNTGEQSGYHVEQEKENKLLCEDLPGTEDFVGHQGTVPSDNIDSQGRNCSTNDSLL

As to `O=S(=O)(O)c1ccccc1/C=C/c1ccc(-c2ccc(/C=C/c3ccccc3S(=O)(=O)O)cc2)cc1`, the Potency result in [1], in assay [2], in assay [3], in [5], in assay [6] and in assay [7] was “inactive” throughout. Further, the Potency result in assay [8], in assay [9], in assay [10], in assay [11] and in assay [12] was “inactive” in each case. Moreover, in assay [4], the Potency was 11.7 µM (active).

With `Cc1ccc(O)c([C@H](CCN(C(C)C)C(C)C)c2ccccc2)c1`, the Potency result in assay [1], in assay [2], in assay [3], in assay [4], in [5] and in [6] was “inactive” each time. For the same molecule, the Potency entry in assay [13], in assay [8], in assay [9], in assay [15], in assay [16] and in assay [10] was “inactive” throughout. Besides, the Potency result in assay [17], in assay [11] and in [12] was “inactive” each time. Besides, the Potency in assay [14] was 0.0326 µM (active).

In the case of `COC(=O)/C=C/C(C)=C\C=C\C(C)=C\C=C\C=C(C)\C=C\C=C(C)\C=C\C(=O)O`, the Potency result in assay [1], in assay [2], in assay [3], in [18], in assay [5] and in assay [6] was “inactive” each time. In addition, the Potency result in assay [7], in assay [8], in assay [19], in assay [14], in assay [9] and in assay [15] was “inactive” in each case. For the same molecule, the Potency result in assay [10], in [11] and in [12] was “inactive” each time.

As to `Nc1ccc(N=Nc2ccccc2)c(N)c1`, the Potency result in [1], in assay [2], in assay [3], in assay [4], in [5] and in [6] was “inactive” each time. Also, the Potency result in assay [7], in assay [13], in assay [19], in assay [9], in assay [15] and in assay [16] was “inactive” in each case. The Potency in assay [8] is 1.64 µM (active); in assay [14], 23.2 µM (active).

For `CCOC(=O)c1nc(C(Cl)(Cl)Cl)n(-c2ccc(Cl)cc2Cl)n1`, the Potency entry in [1], in assay [2], in assay [3], in [5], in assay [6] and in assay [8] was “inactive” in each case. Further, the Potency entry in [19], in assay [11] and in assay [12] was “inactive” in each case. Moreover, the Potency in assay [16] is 61.1 µM (active).

As for `O=C1N=C(O)CN1/N=C/c1ccc(-c2ccc([N+](=O)[O-])cc2)o1`, the Potency result in assay [1], in [2], in [3], in assay [5], in assay [6] and in assay [7] was “inactive” in each case. Further, the Potency entry in [8], in [19], in assay [14] and in [12] was “inactive” each time.

Turning to `CO[C@]1(NC(=O)CSC(F)F)C(=O)N2C(C(=O)O)=C(CSc3nnnn3CCO)CO[C@H]21`, the Potency entry in assay [1], in [2], in assay [3], in assay [4], in assay [5] and in assay [6] was “inactive” in each case. Besides, the Potency entry in assay [7], in assay [13], in [8], in assay [19], in assay [14] and in [9] was “inactive” each time. Moreover, the Potency entry in assay [15], in assay [16], in assay [10], in assay [17], in assay [11] and in assay [12] was “inactive” throughout.

With `c1ccc(-c2ccccc2-c2ccccc2)cc1`, the Potency entry in assay [1], in assay [2], in assay [3], in assay [18], in [4] and in assay [13] was “inactive” in each case. In addition, the Potency result in assay [8], in [19], in [14], in assay [9], in assay [16] and in [10] was “inactive” throughout. The Potency result in assay [17], in assay [11] and in assay [12] was “inactive” in each case.

Regarding `CCOCC(C)O` (stereo unspecified), the Potency result in [1], in [2], in assay [3], in assay [5], in assay [6] and in assay [7] was “inactive” in each case. Further, the Potency entry in assay [8], in [19], in [14], in assay [9], in assay [15] and in assay [16] was “inactive” each time. Moreover, the Potency entry in [10], in assay [17], in assay [11] and in [12] was “inactive” throughout.
